Test results reported in the supplement of paper PMC3545927.
The other results are listed elsewhere or left out. How many sequences the whole screen found active is unknown.

Molecular target: furin, P09958
Test: furin cleavage Z-score vs untreated control; higher = more cleavage, active = 3.5 or more, inactive = 1 or less, 8 variable residues between constant flanks
How it was run: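 Reactions of 0.01 ml ran for 7.5, 15 or 30 min in 50 mM HEPES pH 7.5 with CaCl2 and NaCl, at 1:10 enzyme:substrate. In them, purified furin acted on bead-held 8-mer peptides fused to a cDNA oligonucleotide. The cleavage Z-score was obtained by lowess-adjusting log sequencing counts of released DNA against furin-free reactions and scaling by median absolute deviation.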

furin, P09958, sequence (P09958 whole entry): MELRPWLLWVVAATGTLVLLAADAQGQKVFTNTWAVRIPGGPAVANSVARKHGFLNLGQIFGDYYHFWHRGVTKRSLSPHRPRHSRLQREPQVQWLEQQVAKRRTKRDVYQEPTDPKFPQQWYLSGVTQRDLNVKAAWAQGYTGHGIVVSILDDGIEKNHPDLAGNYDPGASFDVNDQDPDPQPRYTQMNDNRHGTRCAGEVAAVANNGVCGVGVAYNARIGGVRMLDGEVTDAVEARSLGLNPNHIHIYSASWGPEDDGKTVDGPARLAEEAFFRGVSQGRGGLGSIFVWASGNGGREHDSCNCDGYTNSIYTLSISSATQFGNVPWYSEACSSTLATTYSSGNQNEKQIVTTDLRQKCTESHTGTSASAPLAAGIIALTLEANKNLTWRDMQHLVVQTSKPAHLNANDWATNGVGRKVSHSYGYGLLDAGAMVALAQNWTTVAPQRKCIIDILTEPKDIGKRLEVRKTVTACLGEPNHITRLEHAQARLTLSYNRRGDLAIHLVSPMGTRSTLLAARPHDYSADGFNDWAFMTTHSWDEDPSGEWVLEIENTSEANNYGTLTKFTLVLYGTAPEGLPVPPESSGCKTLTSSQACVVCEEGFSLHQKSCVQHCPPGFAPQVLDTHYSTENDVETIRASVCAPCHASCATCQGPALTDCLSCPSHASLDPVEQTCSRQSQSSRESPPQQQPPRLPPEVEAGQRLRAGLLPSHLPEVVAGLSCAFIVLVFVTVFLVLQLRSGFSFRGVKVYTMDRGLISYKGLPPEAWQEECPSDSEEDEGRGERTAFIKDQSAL

Sequence | furin cleavage Z-score (7.5 min) | furin cleavage Z-score (15 min) | furin cleavage Z-score (30 min)
CATWMNSTGFAGNASASA [HC437] | 0.658 (inactive) | 2.27 | -0.141 (inactive)
CATTPCSGSDAGNASASA [HC1931] | -0.759 (inactive) | -0.942 (inactive) | -0.913 (inactive)
CARPKRLDSAAGNASASA [FS-2578] | -0.648 (inactive) | -0.15 (inactive) | 0.332 (inactive)
CARPKRADTFAGNASASA [FS-2054] | 5.65 (active) | 7.21 (active) | 7.85 (active)
CARPSRKRRSAGNASASA [FS-1070] | 12.8 (active) | 11.6 (active) | 9.65 (active)
CARHIRKRRSAGNASASA [FS-1157] | 13.5 (active) | 13.3 (active) | 9.11 (active)
CARPSGMFDSAGNASASA [HC914] | -0.826 (inactive) | -0.415 (inactive) | -0.285 (inactive)
CARPKRCPRSAGNASASA [FS-2055] | 7.03 (active) | 6.47 (active) | 5.65 (active)
CARPKRYFTIAGNASASA [FS-2579] | -0.409 (inactive) | -0.643 (inactive) | -0.0555 (inactive)
CASTPCSALLAGNASASA [HC2545] | 0.599 (inactive) | 1.06 | 0.284 (inactive)
CATTPLARAAAGNASASA [HC1565] | -0.63 (inactive) | 1.08 | -0.687 (inactive)
CADITKLLLAAGNASASA [HC604] | -1.43 (inactive) | 0.163 (inactive) | 0.0126 (inactive)
CAEFERRWRSAGNASASA [FS-230] | -1.8 (inactive) | -0.415 (inactive) | 0.059 (inactive)
CAGERRKRRSAGNASASA [FS-425] | 14.4 (active) | 13.6 (active) | 11 (active)
CAGSHMKRRSAGNASASA [FS-659] | -0.564 (inactive) | 0.785 (inactive) | 1.98
CAEIKRKWRSAGNASASA [FS-21] | 2.15 | 3.65 (active) | 5.04 (active)
CAAGKRKRRSAGNASASA [FS-1299] | 12.8 (active) | 14.7 (active) | 10.5 (active)
CAAGKRVYYLAGNASASA [HC1559] | -0.901 (inactive) | 0.829 (inactive) | -0.892 (inactive)
CAEISRKRRSAGNASASA [FS-649] | 10.9 (active) | 9.94 (active) | 7.56 (active)
CAEVACHRPSAGNASASA [HC2343] | 0.99 (inactive) | 0.762 (inactive) | 1.27
CACPTDCFRKAGNASASA [HC451] | 0.183 (inactive) | -0.762 (inactive) | -0.961 (inactive)
CAVVLVGLMAAGNASASA [HC571] | -0.371 (inactive) | 0.0646 (inactive) | -0.205 (inactive)

Sequence | furin cleavage Z-score (7.5 min) | furin cleavage Z-score (15 min) | furin cleavage Z-score (30 min)
CASLHSYSPGAGNASASA [HC1607] | -1.22 (inactive) | 0.427 (inactive) | 0.0666 (inactive)
CARVVTSTWVAGNASASA [HC2153] | 1.81 | 1.03 | 0.0503 (inactive)
CARVKKSVEVAGNASASA [FS-3118] | 4.33 (active) | 7.31 (active) | 8.17 (active)
CAEVVTSTVVAGNASASA [HC2230] | -0.163 (inactive) | -0.129 (inactive) | -0.367 (inactive)
CAPTSGDVVVAGNASASA [HC874] | -0.612 (inactive) | 0.813 (inactive) | -0.497 (inactive)
CAEVTTSTWVAGNASASA [HC2198] | -0.604 (inactive) | 0.139 (inactive) | -0.711 (inactive)
CARVKRSVVVAGNASASA [FS-2840] | 8.15 (active) | 9.71 (active) | 8.81 (active)
CAPRKKRTVVAGNASASA [HC1324] | 11.4 (active) | 13.7 (active) | 11.3 (active)
CARKKRSVVVAGNASASA [DV4] | 9.41 (active) | 10.1 (active) | 9.47 (active)
CARCRRCVVVAGNASASA [FS-2327] | -0.669 (inactive) | 0.654 (inactive) | 1.36
CAFTPSPVVVAGNASASA [HC415] | -0.406 (inactive) | -0.269 (inactive) | -0.296 (inactive)
CAEVPCHVPSAGNASASA [HC2370] | -0.196 (inactive) | 0.881 (inactive) | 0.0659 (inactive)
CAVIPTSGDVAGNASASA [HC873] | -1.48 (inactive) | -0.378 (inactive) | 1.84
CAYRLWHYPCAGNASASA [HC467] | 0.186 (inactive) | 0.568 (inactive) | 0.0366 (inactive)
CAVVCFSMSYAGNASASA [HC86] | -0.132 (inactive) | 1.31 | 0.28 (inactive)
CADIEVVTSTAGNASASA [HC2284] | -0.624 (inactive) | -0.333 (inactive) | -1.16 (inactive)
CAPRCLVDYPAGNASASA [HC463] | 0.288 (inactive) | -0.558 (inactive) | -0.868 (inactive)
CAMEECSQDLAGNASASA [HC1751] | -0.0304 (inactive) | -0.261 (inactive) | 0.894 (inactive)
CASTPCSAHFAGNASASA [HC2567] | 1.04 | -0.481 (inactive) | 1.8
CARVKKSPPEAGNASASA [FS-2196] | 3.38 | 4.49 (active) | 5.53 (active)
CARVVLSGKPAGNASASA [HC1003] | -0.899 (inactive) | -0.703 (inactive) | -0.908 (inactive)
CARVKKEWEEAGNASASA [FS-1871] | -0.778 (inactive) | -0.527 (inactive) | -1.03 (inactive)
